We go through 93 compounds from PubChem BioAssay AID540333 (Southern Research Specialized Biocontainment Screening …, 2011).

The whole screen tested about 10,000 compounds, of which about 320 (3.2%) were called active. No stated cut-off is given here; in the data, active means CPE inhibition mostly above about 9.1% (no sharp cut-off); inactive means mostly below about 7.2%. Many of the other results were omitted from the sample, so actives are more common in it than they were.

The nature of the test: Dengue virus cytopathic effect inhibitors, cell-based, CPE readout, HTS (AID 540333). The settings on record: Dengue virus CPE inhibition in host cells, at 20 µM; stronger effect = higher value. (Cytopathic effects are the visible damage that an infection or toxin causes in cultured cells.)
Consider `Cc1cc(C)c(COc2ccc(/C=N/n3c(C)n[nH]c3=S)cc2)c(C)c1`, for which the CPE inhibition was 5.91% (inactive). The result for `COc1ccccc1NCc1ccc([N+](=O)[O-])s1` reads “inactive”; that for `Cc1cccc(Oc2nc(CN3CCOCC3)nc3sc4c(c23)CCCC4)c1`, 15.4% (active); that for `CC(/C=C/c1ccccc1F)=N\NC(=O)C(C)C`, 1.25% (inactive). Consider `C=CCN1c2ccccc2[C@]23C[C@@H](C(=O)OC)N(C(=O)NC4CCCC4)C2=NC(C(=O)OC)=C(C(=O)OC)[C@H]13`, for which the CPE inhibition was 0.19% (inactive). Take `COc1ccc([C@H]2CC(=O)C=C(/C=C/c3ccccc3)C2)cc1OC`: the CPE inhibition is 0.185% (inactive).

In the case of `CCOc1ccccc1NC(=O)C(OC(=O)c1ccccc1NS(=O)(=O)c1cccs1)c1ccccc1` (stereo not drawn), the CPE inhibition is 1.08% (inactive). The result for `N=C(N)SCc1nc2ccccc2c(=O)n1-c1ccccc1` reads “inactive”; that for `CSCCC(NC(=O)c1ccc(Cl)cc1)C(=O)OCC(=O)Nc1cc(Cl)ccc1C` (stereo not drawn), 0.1% (inactive); that for `O=C(CCN1C(=O)c2ccccc2C1=O)C1=NN[C@@H]2C(=O)N(c3cccc(F)c3)C(=O)[C@H]12`, 1.32% (inactive). In the case of `FC(F)Oc1ccccc1NC(=S)Nc1cccc(Cl)c1Cl`, the CPE inhibition is 0.195% (inactive).

On to `O=C(O)CC(CC(=O)O)c1ccsc1`, for which the CPE inhibition entry is “inactive”. The result for `CCSc1ccc([C@@H]2[C@@H]3C(=O)N(C)C(=O)[C@@H]3[C@]3(C(=O)OC)CCCCN23)cc1` reads “inactive”; that for `Cc1cccc(N2C(=O)C(Cc3ccccc3)NC2=S)c1` (stereo not drawn), “inactive”; that for `COc1cccc(/C=C(/C(=O)OCC(=O)NC2CCCC(C)C2C)c2ccccc2)c1` (stereo not drawn), 28.3% (active). The same measure for `COc1ccc(CNc2nc(-c3ccccc3)nn2C(=O)c2ccc([N+](=O)[O-])cc2)cc1`: “inactive”; for `O=C(COc1ccccc1-c1ccccc1)NCCN1C(=O)S/C(=C\c2cccnc2)C1=O`: 2.91% (inactive); for `COc1ccc([C@@H]2C(C#N)=C(N)S[C@@H](c3ccccc3)[C@@H]2[N+](=O)[O-])cc1`: 0.405% (inactive).

As for `CC1=NN(c2ccccc2)C(=O)/C1=C\c1cc(C)n(-c2ccccc2)c1C`, the CPE inhibition was 1.6% (inactive). Turning to `COc1ccc(NC(=O)C(c2cc3c(cc2[N+](=O)[O-])OCO3)N(C)c2ccccc2)cc1` (stereo not drawn), the CPE inhibition is 1.73% (inactive).

Turning to `Cc1cc(-c2n[nH]c(=S)n2/N=C/c2cc([N+](=O)[O-])ccc2Cl)n[nH]1`, the CPE inhibition is 10.9% (active). The result for `O=S(=O)(NCCC(c1ccc(F)cc1)c1ccco1)c1ccccc1` (stereo not drawn) reads 14.2% (active).

Consider `COc1ccc(NC(=O)CCC2CCCCC2)cc1S(=O)(=O)N1CCCCC1`, for which the CPE inhibition is 11.6% (active). The result for `CNc1nc(Nc2ccc(C)c(Cl)c2)nc(N)c1[N+](=O)[O-]` reads 9.08% (active).

Consider `Cc1cc(C)nc(N/N=C/C=C/c2ccccc2)n1`, for which the CPE inhibition is 0.52% (inactive). As to `CCOC(=O)C(=CNc1cc(C)ccn1)C(=O)OCC`, the CPE inhibition entry was “inactive”. The result for `CC1=C(C(=O)Nc2ccc(F)c(F)c2)C(c2cccs2)NC(=S)N1` (stereo not drawn) reads 0.675% (inactive). Take `COc1cc(/C=C/C(=O)Nc2nnc(CC(C)C)s2)cc(OC)c1OC`: the CPE inhibition was 1.95% (inactive).

`COc1ccc(C(=O)N(CC2CCCO2)C(C(=O)NCCC(C)C)c2ccc(C)cc2)cc1OC` (stereo not drawn): the CPE inhibition entry is “inactive”. With `CCOC(=O)c1ccc(-c2ccc(C3Nc4ccccc4C(=O)N3O)o2)cc1` (stereo not drawn), the CPE inhibition is 0.8% (inactive). As for `Cc1ccc(/C=C/C(=O)NCCCN2CCN(CCCNC(=O)/C=C/c3ccc(C)o3)CC2)o1`, the CPE inhibition is 0.03% (inactive).

On to `O=[N+]([O-])c1ccc(CSc2nnc(Cc3ccccc3)n2-c2ccc(F)cc2)cc1`, for which the CPE inhibition was 3.26% (inactive). Regarding `Cc1ccc(-c2cc3c(n2-c2ccc(C(=O)O)cc2)CCCC3=O)cc1`, the CPE inhibition entry was “inactive”. The same measure for `CN(C)c1ccc(C(CNS(=O)(=O)c2ccc(F)cc2)c2c[nH]c3ccccc23)cc1` (stereo not drawn): 36.1% (active); for `O=C(NCCc1ccccc1)C(=O)Nc1nccs1`: 0.515% (inactive); for `S=C(NCC1CCCO1)Nc1ccc(Cl)cc1` (stereo not drawn): 0.15% (inactive).

With `CCCCCCn1nc(C(=O)Nc2nc3c(s2)CCCC3)c2ccccc2c1=O`, the CPE inhibition is 29% (active). Regarding `COc1ccc(CN2C(=O)C(Cc3ccccc3)Nc3ncnc(N4CCCCC4)c32)cc1` (stereo not drawn), the CPE inhibition is 2.1% (inactive).

For the compound `O=C1NC(c2ccc(-c3ccccc3[N+](=O)[O-])o2)C(C(=O)c2ccc(F)cc2)C(O)(C(F)(F)F)N1` (stereo not drawn), the CPE inhibition was 23.4% (active). The result for `O=C(CCSCCc1ccccn1)Nc1c(F)c(F)c(F)c(F)c1F` reads “inactive”. The same measure for `CCN(Cc1ccccc1)c1ccc(/C=N/NS(=O)(=O)c2ccc(C)c([N+](=O)[O-])c2)cc1`: 0.46% (inactive). In the case of `O=C(C[n+]1cc(-c2ccccc2)n2c1CCC2)Nc1nc(-c2ccc(F)cc2)cs1`, the CPE inhibition was 17% (active). As for `CCCCNC(=O)c1onc(CSc2cccc(OC)c2)c1C(=O)O`, the CPE inhibition result was “inactive”. In the case of `CCNC(=O)/C(C#N)=C/c1c(N2CCN(Cc3ccc4c(c3)OCO4)CC2)nc2c(C)cccn2c1=O`, the CPE inhibition result is “inactive”.

Take `COC(=O)c1ccc(CSc2nnc(CS(=O)Cc3ccc(Br)cc3)n2-c2ccccc2)cc1` (stereo not drawn): the CPE inhibition was 9.53% (inactive). For `CCOC(=O)c1cc(-c2ccccc2)sc1NC(=O)C(C)C`, the CPE inhibition was 0.57% (inactive). For the compound `O=C1CC(N2C(=O)/C(=C/C=C/c3ccccc3)SC2=S)C(=O)N1c1ccccc1` (stereo not drawn), the CPE inhibition was 9.17% (active). As to `Nc1cc(Cl)ccc1C(=O)OCC(=O)NC(=O)NCc1ccccc1`, the CPE inhibition is 19.5% (active).

`O=C(N=Nc1c(O)n(Cc2ccccc2)c2ccccc12)c1ccc(O)cc1`: the CPE inhibition was 16.3% (active). The same measure for `CC(C)(C)OC(=O)N[C@H](C(=O)OC(C)(C)C)c1ccc2ccccc2c1`: 0.425% (inactive); for `CCN1C(=O)[C@@H]2[C@@H](c3ccc(-c4ccc(Cl)c(Cl)c4)cc3)N3CCC[C@@]3(C(=O)OC)[C@@H]2C1=O`: 3.61% (inactive); for `Cc1onc(-c2c(F)cccc2Cl)c1C(=O)NC(=S)NCc1cccnc1`: “inactive”.

As for `COc1ccc(C2OCC3(CO2)SC(=O)NC3=O)cc1` (stereo not drawn), the CPE inhibition is 0.47% (inactive).

Regarding `CCOc1ccc(CSC(=N)N)cc1`, the CPE inhibition is 0.245% (inactive). The same measure for `COC(=O)C1=C(NC(=O)COc2ccc3ccccc3c2)CCS1`: 1.12% (inactive). The result for `Cc1ccc(NC(=O)c2cnccn2)cc1S(=O)(=O)N(C)C` reads 1.06% (inactive). As for `Cc1ccc(C(c2nnnn2C2CCCC2)N2CCc3ccccc32)cc1` (stereo not drawn), the CPE inhibition was 18.1% (active). For `CCCNC(=O)Cn1nc([N+](=O)[O-])c([N+](=O)[O-])c1C`, the CPE inhibition entry was “inactive”.

As for `Cc1ccc(OCCSCc2nnc(NC(=O)Nc3cccc(Cl)c3)s2)cc1`, the CPE inhibition was 5.79% (inactive).

As to `Nc1nccnc1C(=O)OCC(=O)Nc1cccc(S(=O)(=O)N2CCCCC2)c1`, the CPE inhibition entry is “inactive”. The same measure for `CCCn1c(C(C)Nc2nc(-c3ccc(Cl)c([N+](=O)[O-])c3)cs2)nc2ccccc21` (stereo not drawn): 29.9% (active); for `O=C(CCC(=O)NCCCc1ccccc1)NCCCc1ccccc1`: “inactive”. The result for `Cc1ccc(C)n1-c1ccc(NC(=O)c2ccccc2)cc1` reads “inactive”.

For `COC(=O)c1c(NC(=O)COC(=O)c2ccc(Cl)cc2[N+](=O)[O-])sc2c1CCCCC2`, the CPE inhibition was 3.41% (inactive). The same measure for `CC(=O)NN1C(=O)/C(=C/c2ccc(C(C)C)cc2)SC1=S`: “inactive”; for `CCOC(=O)C1=C(Nc2ccccc2)CC(C)(O)C(C(=O)OCC)C1c1ccc(Cl)cc1` (stereo not drawn): 26.4% (active); for `Cc1cc(C(=O)OC(C(=O)Nc2ccc(C)c(Cl)c2)c2ccccc2)c(C)o1` (stereo not drawn): 14.6% (active). For the compound `CCN(C(=O)COC(=O)/C=C/c1ccc(O)c(OC)c1)C1CCS(=O)(=O)C1` (stereo not drawn), the CPE inhibition was 0.935% (inactive). With `Cc1cccc2cc(C3CC(c4ccco4)=NN3C(=O)CCC(=O)O)c(Cl)nc12` (stereo not drawn), the CPE inhibition entry is “inactive”. Turning to `COc1ccc([C@@H]2[C@@H]3C(=O)N(C(C)(C)C)C(=O)[C@@H]3[C@]3(C)C(=O)N(c4cccc(Cl)c4)C(=O)N23)cc1`, the CPE inhibition was 0.865% (inactive). Regarding `CC1(C(=O)NCCc2c[nH]c3ccccc23)C=CCN1C(=O)c1ccccc1` (stereo not drawn), the CPE inhibition is 1.21% (inactive). The result for `O=C(CCC(=O)N1CCN(S(=O)(=O)c2ccc(Cl)cc2)CC1)NCc1ccccc1` reads 0.355% (inactive); that for `COc1ccc(OCCCC(=O)Nc2cccc([N+](=O)[O-])c2C)cc1`, “inactive”. For `O=C(NC1CCCc2ccccc21)c1ccc(Br)cc1` (stereo not drawn), the CPE inhibition is 3.09% (inactive). `COC(=O)c1ccc(NC(=O)CSC2=NCCN2)cc1`: the CPE inhibition was 0.235% (inactive). With `O=C(NNS(=O)(=O)c1ccc(Cl)cc1)c1ccc(S(=O)(=O)N2CCCCC2)cc1`, the CPE inhibition entry was “inactive”. The same measure for `COc1ccc(CC(=O)Oc2cc(C)[nH]c(=O)c2[N+](=O)[O-])cc1`: “inactive”.

For the compound `CC(=O)Nc1ccc(OCC(=O)NCCc2ccc(Cl)cc2)cc1`, the CPE inhibition entry is “inactive”.

`COc1ccc(-c2c(-c3cc(OC)cc(OC)c3)n(C)c3ccc(-c4ccc(N(C)C)nc4)cc23)cc1`: the CPE inhibition is 0.63% (inactive). Consider `O=S(=O)(c1ccc(-c2csc(Nc3ccc(Br)cc3)n2)cc1)N1CCCC1`, for which the CPE inhibition is 5.89% (inactive). The result for `Cc1cc(C)nc(NC(=NCCc2c[nH]c3ccccc23)NC(=O)Nc2ccccc2)n1` reads 13.5% (active); that for `O=C(Nc1ccc(F)cc1F)c1cc2ncc(CCCl)cn2n1`, 0.045% (inactive); that for `O=C(N/N=C/c1cccc(O)c1)c1ccc(COc2ccccc2Br)cc1`, 3.17% (inactive). On to `Cc1ccccc1CSCC(=O)Nc1ccccc1-c1ccccc1`, for which the CPE inhibition was 2.64% (inactive). In the case of `Cc1ccc(O)c(-c2cc(C(=O)Nc3ccc(S(=O)(=O)Nc4nc(C)cc(C)n4)cc3)[nH]n2)c1`, the CPE inhibition result is “inactive”. Regarding `CC1(C(=O)NC(=S)N(Cc2ccccc2)c2ccccn2)CC1(Cl)Cl` (stereo not drawn), the CPE inhibition was 0.075% (inactive).

Take `CN(C(=O)CSc1nc(N)c2c3c(sc2n1)CSC(C)(C)C3)c1ccccc1`: the CPE inhibition was 9.8% (inactive). The same measure for `Fc1ccc2nc(Nc3nc4c(F)cc(F)cc4s3)sc2c1`: 1.16% (inactive); for `COc1cccc(-c2c(-c3cc(OC)cc(OC)c3)n(C)c3ccc(-c4ccc5[nH]ccc5c4)cc23)c1`: 2.75% (inactive); for `Cc1ccc(NC2=C(Cl)C(=O)OC2OC(=O)c2ccco2)cc1C` (stereo not drawn): 14% (active). As to `O=C(c1cnn(C(=O)COc2ccc(Cl)cc2)c1)c1ccccc1O`, the CPE inhibition result was “inactive”.

Regarding `Cc1ccc(-n2c(SCC(=O)N/N=C/c3ccc(C)s3)nnc2-c2ccccc2)cc1`, the CPE inhibition was 6.83% (inactive). For `C[C@H](NC(=O)c1ncn(C)c1C(=O)N[C@@H](C)c1ccccc1)c1ccccc1`, the CPE inhibition is 0.505% (inactive).
